PubChem BioAssay (NCATS)
Records with an inconclusive call do not appear. Values without a mark were called inactive. The source made the active and inactive calls. Calls come from the whole dose curve; as a rule, active = well fitted curve in the direction sought with a large enough effect; inconclusive = small, poorly fitted or top-dose-only effect, or another doubt; inactive = no such curve, though single readings can be large; an effect the other way counts as inactive or inconclusive.

Assays:
[1] = target: Cellular tumor antigen p53 (Homo sapiens) (UniProt P04637); experiment: Primary qHTS for small molecule compounds that upregulate eGFP-tagged delta133p53alpha (in N-terminal) cells. (AID 2060322); details: NCI-H358 eGFP-delta133p53alpha fluorescence, 24 h; activation: stronger effect = higher value;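 note: cells pre-induced with doxycycline then dosed without doxycycline; series mostly up to about 56 µM; 0% = DMSO vehicle and 100% = reference activator; nearly all actives have a fitted effect of over 75% in size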
How it was run: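 NCI-H358 cells pre-induced 24 h with 10 ng/ml doxycycline for eGFP-delta133p53alpha, plated dox-free and exposed 24 h at 37C to titrated compounds. Fixed, Hoechst-stained; gated GFP peak intensity by laser scanning cytometry, normalized to DMSO (0%) and 57.5 uM 5-azacytidine (100%).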

[2] = target: Aldehyde dehydrogenase, mitochondrial (Homo sapiens) (UniProt P05091); experiment: qHTS for Inhibitors of the Aldehyde Dehydrogenase Family (ALDH2) Primary screen (AID 2061308);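 note: plate controls were vehicle for no effect and reference inhibitor for full effect; nearly all actives have a fitted effect of over 55% in size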
[3] = target: Retinaldehyde dehydrogenase 3 (Homo sapiens) (UniProt P47895); experiment: qHTS for Inhibitors of the Aldehyde Dehydrogenase Family (ALDH1A3) Confirmatory screens (AID 2061311); note: potency is the fitted concentration of half-maximal effect; nearly all actives have a fitted effect of over 60% in size
[4] = target: Retinaldehyde dehydrogenase 3 (Homo sapiens) (UniProt P47895); experiment: qHTS for Inhibitors of the Aldehyde Dehydrogenase Family (ALDH1A3) Validation screen (AID 2061312); note: potency is the fitted concentration of half-maximal effect; nearly all actives have a fitted effect of over 45% in size

Cellular tumor antigen p53 (Homo sapiens), sequence (P04637 whole entry, looked up): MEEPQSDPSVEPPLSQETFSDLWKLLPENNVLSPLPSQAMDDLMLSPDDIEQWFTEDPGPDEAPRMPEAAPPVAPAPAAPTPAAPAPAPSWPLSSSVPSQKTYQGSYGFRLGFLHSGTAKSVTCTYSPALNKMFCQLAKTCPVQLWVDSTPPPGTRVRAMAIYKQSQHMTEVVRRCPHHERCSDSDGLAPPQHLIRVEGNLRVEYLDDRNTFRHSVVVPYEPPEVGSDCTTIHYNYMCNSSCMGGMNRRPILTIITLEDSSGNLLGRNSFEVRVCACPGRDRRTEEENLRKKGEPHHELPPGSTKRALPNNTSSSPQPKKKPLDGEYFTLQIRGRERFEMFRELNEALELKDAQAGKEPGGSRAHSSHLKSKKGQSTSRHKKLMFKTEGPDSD

SMILES	activation [1]	Potency [2]	Potency [3]	Potency [4]
COc1cccc2cc3c(c(O[C@@H]4O[C@H](CO[C@@H]5O[C@H](CO)[C@@H](O)[C@H](O)[C@H]5O)[C@@H](O)[C@H](O)[C@H]4O)c12)C(C)OC3=O (stereo not given in full)	3.57%	inactive		
C=C1CCC2C(C)(COC3OC(COC(=O)CC(=O)O)C(O)C(O)C3O)CCCC2(C)C1CCC1=CCOC1=O (stereo not given)	8.4%	inactive		
C=C1CC[C@H]2[C@@](C)(CCC(O)[C@@]2(C)CO)[C@@H]1C/C=C(/C(=O)O)C(O)CO (stereo not given in full)	-16.1%	inactive		
CC[C@@H]1[C@H]2CCCCN3C(=O)C[C@H]([C@@H]4[C@H]1OC(=O)[C@H]4C)[C@@H]23	-0.763%	inactive		
C=C1[C@H]2[C@H](O[C@@H]3O[C@H](COC(=O)/C=C/c4cc(OC)c(O)c(OC)c4)[C@@H](O)[C@H](O)[C@H]3O)OC=C(C(=O)O)[C@H]2C[C@@H]1O	-10.7%	inactive		
NC(=O)[C@@H]1CC[C@H](c2ccc(OCc3ccccc3F)cc2)N1	-11.6%	inactive		
C=C1C(O)CC2C(C(=O)O)=COC(OC3OC(CO)C(O)C(O)C3OC(=O)/C=C\c3ccc(O)cc3)C12 (stereo not given)	-22.9%	inactive		
COc1cc(/C=C/C(=O)O[C@H]2[C@H](O)[C@@H](CO)O[C@@]2(CO)O[C@H]2O[C@H](COC(=O)c3ccc(O)cc3)[C@@H](O)[C@H](O)[C@H]2O)cc(OC)c1OC	-19.8%	inactive		
O=[N+]([O-])c1ccc(-[n+]2nc(-c3ccccc3)nn2-c2ccc(I)cc2)cc1	-2.39%	inactive	11.3 µM (active)	17.8 µM (active)
